Rows were chosen to be rich in hits. Some 9.4% of all compounds tested hit in one or more screens of this group.
FLuc counter: qHTS profiling assay for firefly luciferase inhibitor/activator using purifed enzyme and Km concentrations of substrates (counterscreen for miR-21 project); Luciferin 4-monooxygenase (Photinus pyralis), P08659; purified FLuc, Km substrates, luminescence inhibition; Potency, µM (series often up to 57.5 µM), without a hit: at the highest dose activity change, negative = inhibition, most hits filed as inhibitors; actives 6.9% (n = 360,000);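 also: plate controls were vehicle for no effect and reference inhibitor for full effect; nearly all actives have a fitted effect of over 55% in size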
Target sequence (P08659 whole entry, looked up): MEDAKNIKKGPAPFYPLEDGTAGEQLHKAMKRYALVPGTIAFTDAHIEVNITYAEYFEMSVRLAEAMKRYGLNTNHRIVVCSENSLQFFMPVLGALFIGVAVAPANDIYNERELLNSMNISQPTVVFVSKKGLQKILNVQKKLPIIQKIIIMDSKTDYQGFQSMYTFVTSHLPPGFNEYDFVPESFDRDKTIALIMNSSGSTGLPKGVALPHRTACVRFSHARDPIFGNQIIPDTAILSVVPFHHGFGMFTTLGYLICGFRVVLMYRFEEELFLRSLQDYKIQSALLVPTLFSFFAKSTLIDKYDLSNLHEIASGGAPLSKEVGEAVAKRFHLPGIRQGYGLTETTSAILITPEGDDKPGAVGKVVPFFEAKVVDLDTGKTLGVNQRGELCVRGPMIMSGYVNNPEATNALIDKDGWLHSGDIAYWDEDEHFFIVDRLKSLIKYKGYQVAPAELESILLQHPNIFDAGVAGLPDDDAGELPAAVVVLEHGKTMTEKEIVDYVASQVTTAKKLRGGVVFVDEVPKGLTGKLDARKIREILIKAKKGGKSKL
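Purified P. pyralis luciferase, 10 nM final, with Km-level 10 uM D-luciferin and 10 uM ATP in 50 mM Tris acetate pH 7.5, 10 mM Mg acetate, 0.01% Tween-20, 0.05% BSA; 6-point qHTS titration about 60 µM downward; luminescence read.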
ELG1 repair inh: qHTS screen for small molecules that inhibit ELG1-dependent DNA repair in human embryonic kidney (HEK293T) cells expressing luciferase-tagged ELG1; HEK293T ELG1-luciferase reporter, luminescence, 16 h; DNA damage induced by 5-fluorouridine; AID 504467, 2011; Potency, µM (titrated, usually from 46.1 µM), for inactives: at the top dose activity change, negative = inhibition, actives largely listed as inhibitors; actives 2.3% (n = 330,000); also: % is scaled to controls: 0 for no effect and ±100 for the full control effect; nearly all actives have a fitted effect of over 55% in size
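Overnight (16 hr) co-exposure of 2,000 cells/well to 5-fluorouridine and compound at 37 °C preceded detection. Luciferase was quantified via ONE-Glo luminescence; loss of signal denotes inhibition.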
NPC1 promoter act: qHTS Assay for NPC1 Promoter Activators; Potency, µM (doses to about 9.22 µM), inactives show at the highest dose activation, most hits filed as activators; actives 2.4% (n = 320,000); Huh7 NPC1 promoter luciferase reporter, 24 h; also: % of control where 0% means no effect; nearly all actives have a fitted effect of over 60% in size
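Stable NPC1-promoter luciferase Huh7 line; cpd (DMSO) 24 h, 37 °C, 5% CO2; Amplite luciferase reagent 10 min RT; luminescence readout. qHTS format.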
ELG1 genotox: qHTS screen for small molecules that induce genotoxicity in human embryonic kidney (HEK293T) cells expressing luciferase-tagged ELG1. HEK293T ELG1-luciferase reporter, luminescence, 16 h. Potency, µM (highest dose often 46 µM), inactives show at the highest dose activity change, positive = activation, usual class: activators. actives 1.3% (n = 330,000). AID 504466, 2011; also: % of control where 0% means no effect; nearly all actives have a fitted effect of over 60% in size
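ELG1-luciferase HEK293T cells, 2,000/well; compound pinned in; 16 hr, 37 °C, 5% CO2; ONE-Glo, 30 min RT; luminescence on CCD imager.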
Rab9 prom act: qHTS Assay for Rab9 Promoter Activators; Huh7 Rab9 promoter-luciferase reporter, luminescence, 24 h; Potency, µM (titrated, usually from 9.22 µM), inactives show at the highest dose activation, negative = inhibition, usual class: activators; actives 2.8% (n = 320,000); AID 485297, 2010; also: % of control where 0% means no effect; nearly all actives have a fitted effect of over 60% in size
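Luciferase signal after 10 min detection reagent at ambient indicates Rab9 promoter upregulation; stably transfected Huh7 cells were treated 24 h with compound in DMSO at 37 °C, 5% CO2.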
SMN2 splice up: qHTS Assay for Enhancers of SMN2 Splice Variant Expression. HEK293 SMN2-luciferase splicing reporter, luminescence, 30-36 h. Potency, µM (series often up to 46.1 µM), without a hit: at the highest dose activity change, positive = activation, usual class: activators. actives 2.8% (n = 210,000); also: % of control where 0% means no effect; nearly all actives have a fitted effect of over 55% in size
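qHTS luciferase splicing reporter: luminescence rises when SMN2 exon 7 is included in transfected HEK293 cells. Compound exposure lasted 30-36 h at 37C, with 4.5 mM final sodium butyrate as control, followed by a ONE-Glo read.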
* marks the source's active call; other numbers are inactive results; ? = inconclusive; . = no result given; [ ] = remark or other dose. Calls follow the shape of the dose curve; as a rule, active = well fitted curve in the direction sought with a large enough effect; inconclusive = small, poorly fitted or top-dose-only effect, or another doubt; inactive = no such curve, though single readings can be large; an effect the other way counts as inactive or inconclusive. Potency is read from the fitted curve at half-maximal effect.

SMILES	FLuc counter	ELG1 repair inh	NPC1 promoter act	ELG1 genotox	Rab9 prom act	SMN2 splice up
C/C(=N/NC(=O)c1cc(C2CC2)[nH]n1)c1cccs1	1.5µM*	?	0.35µM*	?	0.28µM*	2.5µM*
O=C(Nc1ccc(Cl)c(Cl)c1)c1cc(S(=O)(=O)N2CCN(c3cccc(Cl)c3)CC2)ccc1F	-9%	.	.	.	.	.
NC(=O)Nc1nc2ccccc2[nH]1	.	.	.	.	.	13%
COc1ccc(CCCC(=O)Nc2ccccc2F)cc1	13µM*	?	19%	?	?	15%
COc1ccc2c(C)c(CCC(=O)NCc3ccccc3OC)c(=O)oc2c1	6%	.	.	.	.	1%
N#Cc1ccc(-c2cccs2)nc1SCc1ccc(Cl)cc1Cl	3%	.	.	.	.	-16%
COc1ccc(CNC(=S)Nc2ccccc2F)cc1	-9%	-2%	8%	-1%	8%	.
CCN(CC)c1nn2c(=O)c(C(=O)NCc3ccc(OC)cc3OC)cnc2s1	-5%	.	.	.	.	.
O=C(NCCCN1CCCC1=O)C(=O)Nc1cccc(F)c1	17µM*	?	?	?	3.2µM*	.
COc1ccccc1NC(=O)c1cc2c(CO)cnc(C)c2oc1=Nc1cc(OC)c(OC)c(OC)c1	1%	1%	-2%	1%	8%	.
Cc1ccc(-c2cc(C(=O)NC3=NCCS3)c3cc(Br)ccc3n2)o1	6µM*	-13%	4%	-6%	10%	5%
CCc1cn(C2CC(O)C(CO)O2)c(=O)[nH]c1=O (centres undefined)	-31%	?	0%	1%	-3%	.
Fc1ccc(-n2ncc3c(Nc4ccc5c(c4)OCCO5)ncnc32)cc1	17µM*	.	.	.	.	.
COC(=O)[C@@]1(Cc2ccc(OC)cc2)[C@H]2c3cc(C(=O)N(C)C)n(Cc4ccc(C(F)(F)F)nc4)c3C[C@H]2CN1C(=O)c1ccccc1	.	.	.	.	.	-11%
CCc1ccc(CNC(=O)Cn2nc(C)c3nn(-c4ccc(Cl)cc4)c(C)c3c2=O)cc1	1%	.	.	.	.	.
Cc1cc(C)c(-c2csc(NC(=O)/C=C/c3cccs3)n2)c(C)c1	-12%	?	-21%	6%	-27%	-76%
COc1ccc(/C=N/Nc2nc(-c3ccc(C)cc3)c(NC(C)=O)s2)cc1OC	3µM*	?	-2%	?	-3%	.
O=C(Nc1cccc(Cl)c1Cl)c1ccc(-c2ccccc2)cc1	?	?	2.5µM*	?	?	?
Cc1ccc(CN2CCN(C3CCN(C(=O)OC(C)(C)C)CC3)C(=O)C2=O)cc1	-4%	.	.	.	.	.
CCOc1ccc2nc(NC(=O)CN3C(=O)C4CCCCC4C3=O)sc2c1 (centres undefined)	6µM*	?	22%	6%	21%	.
Cc1ccc(-n2[nH]c(C)c(C=Nc3cc(C)ccn3)c2=O)cc1	?	7%	-4%	7%	1%	?
O=C(COc1ccccc1)Nc1cccc(-c2cn3cccnc3n2)c1	15µM*	?	14%	-7%	?	.
CC(N)CCCP(=O)(O)O (centres undefined)	.	.	.	.	.	-2%
CC(=O)Nc1ccc(NC(=O)C(NC(=O)C2CCC(C)CC2)C(C)C)cc1 (centres undefined)	-3%	.	.	.	.	0%
COc1ccc(-c2noc(N3CCC(C(=O)Nc4ccc(F)cc4F)CC3)n2)cc1	3%	-14%	0%	0%	22%	.
SMILES	FLuc counter	ELG1 repair inh	NPC1 promoter act	ELG1 genotox	Rab9 prom act	SMN2 splice up
Fc1ccccc1/C=N/Nc1nc2ccccc2o1	3µM*	?	2.8µM*	?	2.2µM*	.
Cc1ccc(/C=N/NC(=O)c2csc(C)c2)o1	15µM*	?	23%	8%	10%	11%
CCCCNC(=O)c1ccccc1NC(=O)c1ccc2c(c1)OCO2	19µM*	?	0%	-3%	0%	11%
COc1cc(OC)c(N(C)C(=O)Cn2ncc3c(=O)oc4ccccc4c32)cc1Cl	-1%	.	.	.	.	-2%
Cc1ccc(N/N=C/c2c(O)cc(C)oc2=O)cc1	13µM*	11%	4%	7%	0%	-46%
Cc1cccc(CNc2ncncc2-c2cccc(NS(C)(=O)=O)c2)c1	.	.	.	.	.	0%
CCOC(=O)CSc1nc2ccccc2c(=O)n1-c1cccc(C)c1	-2%	.	.	.	.	-7%
Cc1cc(C)cc(Nc2ncc3c(n2)CCCC3=O)c1	3.4µM*	?	4µM*	?	4µM*	2.5µM*
COc1cc2nc(CSc3nc(-c4ccc(F)cc4)cs3)[nH]c(=O)c2cc1OC	-3%	23µM*	2%	-5%	-4%	-17%
FC(F)Sc1ccc(NC(=S)NCC2CCCCC2)cc1	24µM*	5%	8%	?	8%	25%
CCN1CCN(C(=O)CNC(=O)c2nn(-c3ccc(OC)cc3)c(=O)c3ccccc23)CC1	4.8µM*	?	0%	15%	6%	.
Brc1ccc(NC2=Nc3ccccc3CC2)cc1	3.8µM*	?	3.2µM*	18%	?	10µM*
Cc1cc(C)n2nc(C(=O)Nc3ccc4c(c3)OCO4)cc2n1	4.8µM*	?	1.3µM*	2.1µM*	3.2µM*	7.9µM*
Cc1ccc(NC(=O)c2ccccc2O)cc1	0.95µM*	?	2µM*	?	0.63µM*	2.8µM*
COC(=O)c1ccc(C)c(NC(=O)Cc2coc3cc(OC)ccc23)c1	1%	?	0%	0%	2%	-3%

Screening data from PubChem BioAssay.
